Results reported in PubChem BioAssay (Tox21).
Results filed as inconclusive are left out. Unmarked numbers belong to inactive results. Calls follow the shape of the dose curve; as a rule, active = well fitted activation curve with a large enough effect in the signal ratio in the repeat runs (not every such curve was filed as active); inconclusive = weak or mixed curves, or effect the other way; inactive = no such curve, though single readings can be large or run the other way; the % refers to the signal ratio.

biological target: Glucocorticoid receptor (Homo sapiens) (UniProt P04150); experiment: qHTS assay to identify small molecule agonists of the glucocorticoid receptor (GR) signaling pathway (AID 720691); details: GR-bla HeLa, beta-lactamase reporter ratio, 18 h; series mostly up to 62.4 µM; activation: at the top concentration
Sequence (P04150 whole entry, looked up): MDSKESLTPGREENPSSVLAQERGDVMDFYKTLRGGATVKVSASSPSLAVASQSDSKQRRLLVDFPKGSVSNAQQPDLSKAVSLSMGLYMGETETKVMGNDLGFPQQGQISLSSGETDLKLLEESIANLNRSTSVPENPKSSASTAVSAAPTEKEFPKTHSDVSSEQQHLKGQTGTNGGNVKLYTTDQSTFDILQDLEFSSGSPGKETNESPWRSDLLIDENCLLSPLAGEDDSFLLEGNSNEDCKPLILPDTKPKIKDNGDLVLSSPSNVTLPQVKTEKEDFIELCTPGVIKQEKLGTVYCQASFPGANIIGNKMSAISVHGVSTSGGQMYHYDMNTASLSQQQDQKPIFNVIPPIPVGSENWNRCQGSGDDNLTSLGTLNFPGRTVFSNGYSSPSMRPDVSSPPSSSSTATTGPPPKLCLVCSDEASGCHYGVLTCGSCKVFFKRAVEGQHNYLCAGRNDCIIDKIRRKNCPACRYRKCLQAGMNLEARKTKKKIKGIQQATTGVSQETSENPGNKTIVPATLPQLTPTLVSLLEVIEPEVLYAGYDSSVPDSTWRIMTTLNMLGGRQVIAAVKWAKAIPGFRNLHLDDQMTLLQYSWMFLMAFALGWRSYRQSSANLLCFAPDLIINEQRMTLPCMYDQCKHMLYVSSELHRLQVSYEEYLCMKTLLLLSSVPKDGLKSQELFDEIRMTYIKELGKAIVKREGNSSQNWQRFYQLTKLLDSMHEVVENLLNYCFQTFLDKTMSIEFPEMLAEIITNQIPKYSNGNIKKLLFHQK
Text: U.S. Tox21 Program National Center for Advancing Translational Sciences [NCATS] NIH Chemical Genomics Center [NCGC] U.S. Environmental Protection Agency [EPA] National Institutes of Environmental Health Sciences [NIEHS] National Toxicology Program [NTP] U.S. Food and Drug Administration [FDA] Tox21 Assay Overview: The Glucocorticoid receptor (GR) is one of the members of the nuclear receptor family of ligand-dependent transcription factors. GR plays a critical role in carbohydrate, protein and lipid metabolisms and programmed cell death. CellSensor GR-bla HeLa cell line (Invitrogen) contains a beta-lactamase reporter gene under the control of the glucocorticoid response element stably integrated into HeLa cells, a cervical cancer cell line that expresses glucocorticoid receptor. The activation of the reporter gene under culture conditions can be detected by fluorescence intensity. This cell line has been used to screen the Tox21 10K compound library and to identify the compounds that activate the GR signaling.
Tox21 Assay Protocol Summary: The GR-bla HeLa cells were dispensed at 1500 cells/6 ul/well in 1536-well black wall/clear bottom plates using a Multidrop Combi (ThermoFisher Scientific, Waltham, MA) dispenser. After the assay plates were incubated at a 37 C/5% CO2 incubator for 4 hours, 23 nL of compounds dissolved in DMSO, positive controls or DMSO only was transferred to the assay plate by a pintool station (Kalypsys, San Diego, CA). The plates were incubated at 37 C for 18 hours. After 1 uL of LiveBLAzerTM B/G FRET substrate was added using a Flying Reagent Dispenser (Aurora Discovery, San Diego, CA), the plates were incubated at room temperature for 2 hours, and fluorescence intensity was measured by an Envision plate reader (PerkinElmer, Shelton, CT).
% is scaled to controls: 0 for no effect and ±100 for the full control effect.

Compound	activation
CCCCCN(CCCCC)C(=O)C(CCC(=O)O)NC(=O)c1ccc(Cl)c(Cl)c1 (stereo not given)	0.315%
CCCCc1ccc2cccc(S(=O)(=O)O)c2c1	-1.76%
CC(C)=CCC/C(C)=C/C(=O)O	-0.474%
C1C2OC2C2C1C1CC2C2OC12 (stereo not given)	0.678% [at 79.2 µM]
CC/C=C\C#N	-0.312%
CC(C)CCCC(C)CCCC(C)CCCCC(C)CCCC(C)CCCC(C)C (stereo not given)	-0.353%
CC(=O)CCc1ccc(O)cc1	0.0635%
c1ccc2cnncc2c1	-1.29%
O=C(O)c1ccc[n+]([O-])c1	-1.8%
CCCOc1ccccc1-c1nc2n[nH]nc2c(=O)[nH]1	-0.349%
CCOC(=O)Cn1c(=O)sc2cccc(Cl)c21	-0.477%
N#CC1(O)CCCCC1	0.203% [at 79.2 µM]
O=C(O)c1ccccc1-c1ccc(C(F)(F)F)cc1	-2.06%
Oc1cc(O)c2c(c1)O[C@H](c1ccc(O)c(O)c1)[C@H](O)C2	-1.46%
CCCC=O	-0.123%
OC[C@H]1O[C@@H]2O[C@H]3[C@H](O)[C@@H](O)[C@@H](O[C@H]4[C@H](O)[C@@H](O)[C@@H](O[C@H]5[C@H](O)[C@@H](O)[C@@H](O[C@H]6[C@H](O)[C@@H](O)[C@@H](O[C@H]7[C@H](O)[C@@H](O)[C@@H](O[C@H]8[C@H](O)[C@@H](O)[C@@H](O[C@H]9[C@H](O)[C@@H](O)[C@@H](O[C@H]1[C@H](O)[C@H]2O)O[C@@H]9CO)O[C@@H]8CO)O[C@@H]7CO)O[C@@H]6CO)O[C@@H]5CO)O[C@@H]4CO)O[C@@H]3CO	-4.18% [at 29.2 µM]
CSc1ccc(C=O)cc1	2.77%
COc1nc(C)nc(N)n1	-2.69%
CCn1cc(C(=O)O)c(=O)c2cc(F)c(N3CCN(C)CC3)cc21	4.11%
CC(C)(C)OC(=O)N1C[C@@H](F)C[C@H]1C(=O)O	-4.37% [at 79.2 µM]

Compound	activation
COc1ccc(NC(C)=O)cc1	-3.91% [at 79.2 µM]
C=CC(=O)N1CCOCC1	7.62%
COC(=O)CCCC(=O)O	0.392%
C=CCSCC1Nc2cc(Cl)c(S(N)(=O)=O)cc2S(=O)(=O)N1 (stereo not given)	0.476%
CO[Si](CCCNCCC[Si](OC)(OC)OC)(OC)OC	-3.24%
CC(C)[N+](C)(C)CC(O)COc1cccc2ccccc12 (stereo not given)	1.03%
CC1=CC(=O)CCC1	0%
CCCCC=O	-3.16%
CC1CCN(CCCC(=O)c2ccc(F)cc2)CC1	0.0129%
CCCCCCCCN(C)CCCCCCCC	2.81% [at 79.2 µM]
CCO[Si](C)(OCC)OCC	0.522%
CC(C)[C@H](N)C(=O)OCCOCn1cnc2c(=O)[nH]c(N)nc21	0.439%
C#CC(O)C(CC)CCCC (stereo not given)	-2.53%
C(=C(c1ccccc1)c1ccccc1)c1ccccc1	0.372%
OCC(O)[C@@H](O)[C@H](O)[C@H](O)CO[C@H]1O[C@H](CO)[C@@H](O)[C@H](O)[C@H]1O (stereo not given in full)	-1.52%
CC(C)(O)c1ccccc1	1.14%
O=C1OC(=O)c2cc([N+](=O)[O-])ccc21	-1.62%
CN(C)C(=O)C(CCN1CCC(O)(c2ccc(Cl)cc2)CC1)(c1ccccc1)c1ccccc1	0.36%
CC(C)CCCCCCN	1.19%
C=C(C)C(=O)OCCCCCCCCCCCCCCCCCC	-0.481% [at 29.2 µM]
